Screens deposited in PubChem BioAssay by National Center for Advancing Translational Sciences (NCATS).
NPC1 promoter act: qHTS Assay for NPC1 Promoter Activators. Huh7 NPC1 promoter luciferase reporter, 24 h. Potency, µM (titrated, usually from 9.22 µM), for the others: at the top dose activation, most hits filed as activators. 2.4% of 320,000 active; further: % of control where 0% means no effect; nearly all actives have a fitted effect of over 60% in size
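Cells: Huh7 expressing luciferase under the NPC1 promoter, 1500/well. Seeded 2 h, compound added, incubated 24 h at 37 °C. Luciferase reagent, 10 min ambient, then luminescence.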
Rab9 prom act: qHTS Assay for Rab9 Promoter Activators; Huh7 Rab9 promoter-luciferase reporter, luminescence, 24 h; Potency, µM (doses to about 9.22 µM), inactives show at the top dose activation, negative = inhibition, actives largely listed as activators; 2.8% of 320,000 active; AID 485297, 2010; further: % of control where 0% means no effect; nearly all actives have a fitted effect of over 60% in size
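Huh7 reporter line, Rab9 promoter upstream of luciferase. Compound exposure 24 h at 37 °C in reduced-serum medium with 10% FBS. Read-out: luminescence.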
ELG1 DNA repair: qHTS screen for small molecules that inhibit ELG1-dependent DNA repair in human embryonic kidney (HEK293T) cells expressing luciferase-tagged ELG1. HEK293T ELG1-luciferase reporter, luminescence, 16 h; DNA damage induced by 5-fluorouridine. Potency, µM (doses to about 46.1 µM), for the others: top-dose activity change, negative = inhibition, usual class: inhibitors. 2.3% of 330,000 active; further: on the % scale 0 is the no-effect control and ±100 the full control effect; nearly all actives have a fitted effect of over 55% in size
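5-Fluorouridine DNA damage + compound/DMSO, 2,000 cells/well, 16 h, 37 °C/5% CO2. ONE-Glo, 30 min RT, luminescence. Readout = decrease in reporter signal.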
SMN2 splice enh: qHTS Assay for Enhancers of SMN2 Splice Variant Expression; 2.8% of 210,000 active; AID 1458, 2008; Potency, µM (titrated, usually from 46.1 µM), for the others: top-dose activity change, positive = activation, usual class: activators; HEK293 SMN2-luciferase splicing reporter, luminescence, 30-36 h; further: % of control where 0% means no effect; nearly all actives have a fitted effect of over 55% in size
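qHTS luciferase splicing reporter: luminescence rises when SMN2 exon 7 is included in transfected HEK293 cells. Compound exposure lasted 30-36 h at 37C, with 4.5 mM final sodium butyrate as control, followed by a ONE-Glo read.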
ELG1 genotox: qHTS screen for small molecules that induce genotoxicity in human embryonic kidney (HEK293T) cells expressing luciferase-tagged ELG1; HEK293T ELG1-luciferase reporter, luminescence, 16 h; Potency, µM (top dose mostly 46 µM), without a hit: at the highest dose activity change, positive = activation, actives largely listed as activators; 1.3% of 330,000 active; further: % of control where 0% means no effect; nearly all actives have a fitted effect of over 60% in size
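Screening used a luciferase reporter fused to human ELG1 in HEK293T cells. Luminescence was read on a CCD plate imager after 16 hr exposure and 30 min ONE-Glo incubation.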
FLuc modulator: qHTS profiling assay for firefly luciferase inhibitor/activator using purifed enzyme and Km concentrations of substrates (counterscreen for miR-21 project). 6.9% of 360,000 active. purified FLuc, Km substrates, luminescence inhibition. Luciferin 4-monooxygenase (Photinus pyralis), P08659. Potency, µM (top dose mostly 57.5 µM), without a hit: at the top dose activity change, negative = inhibition, hits mostly inhibitors. AID 588342, 2011;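 further: plate controls were vehicle for no effect and reference inhibitor for full effect; nearly all actives have a fitted effect of over 55% in size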
Target sequence (P08659 whole entry, looked up): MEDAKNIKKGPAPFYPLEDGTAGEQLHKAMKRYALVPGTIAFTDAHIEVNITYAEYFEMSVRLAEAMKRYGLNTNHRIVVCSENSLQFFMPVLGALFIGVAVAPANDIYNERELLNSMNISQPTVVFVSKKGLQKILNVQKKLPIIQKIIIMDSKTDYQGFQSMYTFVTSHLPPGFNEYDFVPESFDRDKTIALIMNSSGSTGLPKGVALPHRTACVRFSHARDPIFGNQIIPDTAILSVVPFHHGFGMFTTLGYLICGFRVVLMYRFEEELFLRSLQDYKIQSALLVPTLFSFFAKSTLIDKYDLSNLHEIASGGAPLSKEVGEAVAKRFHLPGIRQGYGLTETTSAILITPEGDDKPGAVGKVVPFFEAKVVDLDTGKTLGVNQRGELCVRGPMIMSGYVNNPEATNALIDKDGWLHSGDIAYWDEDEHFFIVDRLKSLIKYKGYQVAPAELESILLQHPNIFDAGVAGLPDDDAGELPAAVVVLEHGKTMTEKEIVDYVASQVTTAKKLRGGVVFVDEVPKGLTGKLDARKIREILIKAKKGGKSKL
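Purified P. pyralis luciferase (10nM final) with 10uM D-luciferin and 10uM ATP (Km levels) in 50mM Tris acetate pH 7.5, 10mM Mg acetate, 0.01% Tween-20, 0.05% BSA; qHTS 6-point titration, ~60 µM downward; luminescence read.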
Active calls of the source: *; ? = inconclusive; · = not tested or not shown; [ ] = remark or other dose. In the library only some 9.3% were active in any assay of this set; here they are far more common. The call rests on the fitted dose curve; in most records, active means well fitted curve in the direction sought with a large enough effect; inconclusive means small, poorly fitted or top-dose-only effect, or another doubt; inactive means no such curve, though single readings can be large; an effect the other way counts as inactive or inconclusive. Potency means the concentration at half of the fitted maximal effect.

SMILES	NPC1 promoter act	Rab9 prom act	ELG1 DNA repair	SMN2 splice enh	ELG1 genotox	FLuc modulator
CC(=O)c1ccc(-c2ccc(C(=O)Nc3nc(-c4ccccn4)cs3)o2)cc1	·	·	18.3µM*	·	7.9%	·
COc1ccc(-n2c(O)c(/C=C3\C=Nc4ccccc43)c(=O)[nH]c2=O)cc1	7.5%	6.5%	-1.5%	·	-1.0%	1.7%
COc1ccc(N2CCN(c3csc4ccc(Cl)cc4c3=O)CC2)cc1	·	·	·	·	·	-20.0%
COc1ccc(OCCN(C)C(=O)c2cccc(S(=O)(=O)N(C)c3ccccc3)c2)cc1	2.4%	-0.9%	?	·	-7.3%	0.6%
O=C(Nc1ccccc1)c1ccc2c(c1)OCCO2	0.708µM*	1.58µM*	?	17.8µM*	?	4.26µM*
O=C(Nc1ccc2oc(=O)c(C(=O)O)cc2c1)Oc1ccccc1	·	·	·	-13.7%[9.22 µM]	·	·
COc1ccc(-c2nc(CN3CCC(C(=O)N4CCOCC4)CC3)c(C)o2)c(OC)c1	-0.3%	-0.7%	-6.1%	·	0.4%	-1.2%
COc1ccccc1-c1cc(C(=O)N2CCOCC2)no1	?	2.24µM*	?	·	2.91µM*	13.5µM*
O=C(c1ccccc1)N1CCN(c2ncnc3sc4c(c23)CCC4)CC1	-3.9%	-20.1%	9.2µM*	-96.1%	-10.1%	1.6%
CCC1CCCCN1CCCNC(=O)c1ccc2c(c1)sc1nc(-c3ccc(F)cc3)cn12 (configuration not stated)	·	·	·	·	·	-5.5%
CC1CCCC(NC(=O)c2cccc(S(=O)(=O)NCc3ccccc3)c2)C1C (configuration not stated)	-4.5%	-0.5%	-21.0%	·	-5.4%	4.7%
CCOc1ccc(NC(=O)CCNC(=O)Cn2ccc3ccccc3c2=O)cc1	-8.7%	0.6%	9.0%	·	-1.3%	-0.1%
O=C(NCc1ccco1)c1ccccc1-c1nc(-c2ccccc2)no1	1.1%	0.2%	?	6.9%	6.3%	26.9µM*
Cc1cccc(NC(=O)CSc2cn(CC(=O)N3CCCCCC3)c3ccccc23)c1	·	·	·	·	·	-6.1%
COc1ccc(NC(=O)CN(C)C(=O)c2cc(-c3ccc(OC)cc3)nc3ccccc23)cc1	10.3%	12.8%	?	·	-27.0%	8.49µM*
CC(C)CCN1C(=O)N(c2ccccc2)C(=O)C1CC(=O)Nc1ccc(Cl)cc1 (configuration not stated)	·	·	·	·	·	3.5%
CCN(CC(=O)Nc1ccc(NC(C)=O)cc1)C(=O)/C=C/c1c(C)nn(-c2ccc(F)cc2)c1Cl	1.0%	-6.5%	5.8µM*	·	-2.3%	7.6%
CC(C)(C)c1ccc(C(=O)NC(=S)Nc2nc3c(s2)CCCC3)cc1	27.7%	?	?	-52.4%	?	5.36µM*
Cc1oc2c(CN3CCCC(C)C3)c(O)ccc2c(=O)c1-c1ccccc1 (configuration not stated)	1.3%	-0.8%	13.5%	·	-2.3%	0.1%
COc1ccc(NC(=O)C2(S(=O)(=O)c3ccc(C)cc3)CC2)cc1OC	0.7%	3.0%	-2.2%	·	3.7%	0.0%
CCS(=O)(=O)N1CCc2cc(C(=O)Nc3cccc(C)c3C)ccc21	·	·	·	·	·	-8.2%
COc1ccc(N2CCN(C(=O)C3CCCN(S(=O)(=O)c4ccc(C)cc4)C3)CC2)cc1 (configuration not stated)	1.1%	-1.4%	20.6µM*	·	-7.3%	1.0%
CC1CCC(NC(=O)c2ccc(NC(=O)CC3SC(N4CCCC4)=NC3=O)cc2)CC1 (configuration not stated)	2.51µM*	2.24µM*	?	·	19.1%	?
COc1ccccc1NC(=O)CN(Cc1ccco1)C(=O)c1cc2ccccc2o1	-0.6%	-0.3%	?	-2.8%	-12.3%	-9.6%
COc1cc(C(=O)N2CCN(C(=O)c3cc(-c4ccc(Br)cc4)n[nH]3)CC2)cc(OC)c1OC	0.8%	2.2%	-9.7%	·	1.5%	10.7µM*
SMILES	NPC1 promoter act	Rab9 prom act	ELG1 DNA repair	SMN2 splice enh	ELG1 genotox	FLuc modulator
O=[N+]([O-])c1cc(CN(CCO)CCO)ccc1O	-2.6%	-4.5%	5.0%	·	-1.0%	-1.1%
O=c1c(-c2ccccc2)n[nH]c2ccccc12	2.24µM*	3.55µM*	?	·	0.0%	9.53µM*
CC(=O)n1c2ccccc2c2nc3ccccc3nc21	3.16µM*	2.82µM*	?	·	?	?
COc1ccc(OC)c(NC(=O)C2CCN(Cc3cnn(-c4ccccc4)c3-n3cccc3)CC2)c1	-4.1%	-0.1%	23.1µM*	-4.5%	-2.4%	5.7%
COc1ccc(OC)c(NC(=O)CSc2nnc(-c3ccco3)n2-c2ccccc2)c1	-4.7%	-7.8%	10.3µM*	-3.4%	-10.3%	4.1%
CCOc1ccccc1/C=N/NC(=O)c1ccc(Cn2cc([N+](=O)[O-])cn2)o1	-2.5%	-5.1%	1.5%	5.8%	1.5%	6.0%
COc1ccc(C(=O)/C=C2/C(=O)Nc3ccccc32)c(OC)c1	0.9%	0.5%	0.0%	·	-4.7%	8.49µM*
COc1cccc(C(=O)COc2ccc3c(C)c(Cc4ccccc4)c(=O)oc3c2)c1	-3.4%	-10.6%	-27.0%	-58.7%	-1.9%	-0.5%
Cn1c(COc2ccccc2)nnc1SCC(=O)Nc1ccc(N2CCOCC2)cc1	10.4%	2.3%	-1.8%	·	13.1%	?
O=C(O)c1cc(S(=O)(=O)N2CCCCC2)ccc1N1CCOCC1	·	·	0.0%	·	0.6%	·
CN(C)c1ccc(/C=N/OC(=O)Nc2ccccc2)cc1	0.708µM*	0.447µM*	?	·	?	1.07µM*
CN(C)CCCN(C(=O)c1cccs1)c1nc(-c2ccccc2)cs1	-4.8%	-1.1%	3.3%	7.94µM*	?	-1.2%
Nc1cc(=O)[nH]c(SCC(=O)Nc2nnc(-c3ccccc3)s2)n1	7.6%	13.9%	?	19.6%	7.0%	23.9µM*
Cc1ccn2c(Nc3ccccc3)c(-c3c[nH]c4ccccc34)nc2c1	·	·	·	11.2µM*	·	-13.6%
CCCNC(=O)c1cc(-c2ccc(OC)cc2)on1	0.891µM*	2.82µM*	?	10µM*	4.61µM*	2.39µM*
CCc1ccc(OCC(=O)N/N=C/c2ccc(OS(=O)(=O)c3ccc(C)cc3)c(OC)c2)cc1	-0.7%	-4.3%	-25.8%	4.0%	-0.9%	5.36µM*
COc1ccc(S(=O)(=O)N2CCCCCC2)cc1C(=O)NCc1cccs1	-2.6%	-1.4%	-0.4%	·	-3.9%	-0.6%
COc1cc(O)c(C(CC(=O)N2CCCC(C)C2)c2cc(OC)c(OC)c(OC)c2)c(OC)c1 (configuration not stated)	-2.8%	-5.4%	11.4%	·	0.3%	1.3%
O=C(NC1CCCCCC1)c1ccc(Cl)c(S(=O)(=O)N2CCOCC2)c1	-28.9%	21.9%	?	·	1.3%	-10.7%
